# Measured values from PubChem BioAssay (Tox21).
# Where “and” joins values, the source holds several entries; their conditions need not be identical. Identical values can stand only once. Records with an inconclusive call do not appear. A call without a number means that no potency is given here. The source holds several records for some structures; these can differ, active in one and inactive in another. Calls of active or inactive are those of the source. Unless noted, calls follow the shape of the dose curve; as a rule, active = well fitted curve in the direction sought with a large enough effect in the repeat runs; inconclusive = weak or mixed curves; inactive = no such curve, though single readings can be large; an effect the other way counts as inactive or inconclusive.
# Columns and labels:
# [1] = qHTS assay to identify aromatase inhibitors - cell viability counter screen (AID 743084);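 also: cells stimulated with testosterone during compound exposure; nearly all actives have a fitted effect of over 55% in size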; also: potency is read from the fitted curve at half-maximal effect
# [2] = target: Aryl hydrocarbon receptor (Homo sapiens) (UniProt P35869); test: qHTS assay to identify small molecule that activate the aryl hydrocarbon receptor (AhR) signaling pathway (AID 743085); also: nearly all actives have a fitted effect of over 15% in size; also: potency is read from the fitted curve at half-maximal effect;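 as to activation: HG2L7.5c1 human HepG2 liver cells with stably integrated DRE-driven firefly reporter; series mostly up to about 70 µM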
# Aryl hydrocarbon receptor (Homo sapiens), sequence (P35869 whole entry, looked up): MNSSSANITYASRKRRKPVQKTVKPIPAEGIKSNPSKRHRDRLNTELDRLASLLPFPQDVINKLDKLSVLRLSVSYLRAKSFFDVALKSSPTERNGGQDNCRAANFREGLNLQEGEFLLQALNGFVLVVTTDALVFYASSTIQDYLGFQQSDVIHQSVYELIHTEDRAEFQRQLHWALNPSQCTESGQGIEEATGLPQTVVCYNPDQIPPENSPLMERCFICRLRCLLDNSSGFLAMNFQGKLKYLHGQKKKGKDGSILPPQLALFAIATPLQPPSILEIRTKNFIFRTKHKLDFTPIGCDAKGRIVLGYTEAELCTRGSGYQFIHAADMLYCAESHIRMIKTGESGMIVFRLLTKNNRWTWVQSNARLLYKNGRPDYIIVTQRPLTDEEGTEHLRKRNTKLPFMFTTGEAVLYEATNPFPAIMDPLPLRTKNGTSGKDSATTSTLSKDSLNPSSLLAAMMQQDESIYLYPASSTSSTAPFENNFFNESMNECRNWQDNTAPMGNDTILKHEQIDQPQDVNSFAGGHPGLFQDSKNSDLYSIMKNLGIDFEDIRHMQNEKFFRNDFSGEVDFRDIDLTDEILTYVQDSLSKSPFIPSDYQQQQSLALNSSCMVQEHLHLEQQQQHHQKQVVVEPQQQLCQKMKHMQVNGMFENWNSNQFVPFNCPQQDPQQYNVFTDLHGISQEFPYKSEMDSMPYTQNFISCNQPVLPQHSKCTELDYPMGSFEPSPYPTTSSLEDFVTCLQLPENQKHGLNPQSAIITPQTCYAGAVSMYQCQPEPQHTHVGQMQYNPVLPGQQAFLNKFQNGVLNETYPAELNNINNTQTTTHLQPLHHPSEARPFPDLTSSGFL
# Method in brief: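 A multiplexed format paired cell viability (CellTiter-Fluor fluorescence) with AhR-dependent luciferase output (ONE-Glo luminescence) in the same wells of HepG2 DRE-luc cells after 24 h compound exposure at 37C.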
# [3] = qHTS assay to identify small molecule that activate the aryl hydrocarbon receptor (AhR) signaling pathway - cell viability counter screen (AID 743086);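 also: HepG2 liver cells carrying the AhR DRE luciferase reporter; series mostly up to about 70 µM; nearly all actives have a fitted effect of over 45% in size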
# Method in brief: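 HepG2-AhR-luc (HG2L7.5c1) cells, 4000/well, treated 24 h at 37 C with compound; viability measured as CellTiter-Fluor fluorescence after 30 min in the same wells as the luciferase read.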
# [4] = target: Peroxisome proliferator-activated receptor gamma (Homo sapiens) (UniProt P37231); test: qHTS assay to identify small molecule agonists of the peroxisome proliferator-activated receptor gamma (PPARg) signaling pathway (AID 743094; active = well fitted activation curve with a large enough effect in the signal ratio in the repeat runs, not every such curve was filed as active; the % refers to the signal ratio)
# Peroxisome proliferator-activated receptor gamma (Homo sapiens), sequence (P37231 whole entry, looked up): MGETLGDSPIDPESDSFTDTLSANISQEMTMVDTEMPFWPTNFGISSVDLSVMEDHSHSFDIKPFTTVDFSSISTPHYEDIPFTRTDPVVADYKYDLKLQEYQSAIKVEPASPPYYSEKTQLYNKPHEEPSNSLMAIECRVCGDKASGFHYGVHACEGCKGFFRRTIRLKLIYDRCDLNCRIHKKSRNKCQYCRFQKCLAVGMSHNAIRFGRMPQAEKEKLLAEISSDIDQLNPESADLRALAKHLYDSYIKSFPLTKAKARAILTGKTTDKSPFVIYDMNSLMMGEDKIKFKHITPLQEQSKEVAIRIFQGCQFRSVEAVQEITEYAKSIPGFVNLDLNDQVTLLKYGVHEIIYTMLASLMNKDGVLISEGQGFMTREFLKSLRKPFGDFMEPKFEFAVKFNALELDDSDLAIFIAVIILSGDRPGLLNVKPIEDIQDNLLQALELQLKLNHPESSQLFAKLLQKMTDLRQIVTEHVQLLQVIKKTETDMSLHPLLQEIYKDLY
# Method in brief: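 Stably transfected HEK293H cells (GeneBLAzer PPARg UAS-bla) were incubated with test substances for 17 h at 37C after a 5 h pre-incubation; beta-lactamase activity was then detected by FRET substrate fluorescence.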
# [5] = target: Peroxisome proliferator-activated receptor gamma (Homo sapiens) (UniProt P37231); test: qHTS assay to identify small molecule antagonists of the peroxisome proliferator-activated receptor gamma (PPARg) signaling pathway (AID 743191; calls by dose curve; also: series mostly up to about 63 µM; nearly all actives have a fitted effect of over 30% in size)
# Method in brief: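 GeneBLAzer PPARg UAS-bla HEK293H cells, 5 h post-plating, exposed to compounds 17 h at 37C. LiveBLAzer B/G FRET substrate added for 1 h at room temperature; beta-lactamase reporter read by fluorescence intensity.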
# [6] = qHTS assay to identify small molecule antagonists of the peroxisome proliferator-activated receptor gamma (PPARg) signaling pathway - cell viability counter screen (AID 743194); also: nearly all actives have a fitted effect of over 55% in size
# Method in brief: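 Cytotoxicity counter screen in PPARg-bla HEK293H cells, same wells as reporter assay. Compounds plus 50 nM rosiglitazone (final) for 17 h at 37 C, then viability read by CellTiter-Glo luminescence.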
# [7] = qHTS assay for small molecule agonists of the antioxidant response element (ARE) signaling pathway - cell viability counter screen (AID 743203; calls by dose curve; also: nearly all actives have a fitted effect of over 55% in size)
# Method in brief: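 Cells (ARE-bla HepG2, 2,000/well) receive DMSO-dissolved compounds after a 5 hrs rest. Plates incubate 16 hrs at 37C/5% CO2. CellTiter-Glo luminescence is then recorded after 30 min at room temperature.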
# [8] = qHTS assay for small molecule activators of the heat shock response signaling pathway - cell viability counter screen (AID 743209); also: nearly all actives have a fitted effect of over 50% in size
# Method in brief: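 Quantitative HTS format, Tox21 10K library. HeLa cells carrying an HSE-driven beta-lactamase reporter were treated 5 h at 37 C, then assessed for viability by CellTiter-Glo luminescence.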
# [9] = qHTS assay for small molecule activators of the heat shock response signaling pathway (AID 743210; active = well fitted activation curve with a large enough effect in the signal ratio in the repeat runs, with a control signal flat, not every such curve was filed as active; the % refers to the signal ratio;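 also: HeLa cells with beta-lactamase reporter driven by heat shock elements; series mostly up to about 63 µM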)
# Method in brief: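 Quantitative high-throughput format using an engineered HeLa line in which heat shock response elements drive beta-lactamase; after 5 h with compound, cells received a B/G FRET substrate and fluorescence was read.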
# [10] = target: Peroxisome proliferator-activated receptor delta (Homo sapiens) (UniProt Q03181); test: qHTS assay to identify small molecule agonists of the peroxisome proliferator-activated receptor delta (PPARd) signaling pathway (AID 743212; calls by dose curve)
# Peroxisome proliferator-activated receptor delta (Homo sapiens), sequence (Q03181 whole entry, looked up): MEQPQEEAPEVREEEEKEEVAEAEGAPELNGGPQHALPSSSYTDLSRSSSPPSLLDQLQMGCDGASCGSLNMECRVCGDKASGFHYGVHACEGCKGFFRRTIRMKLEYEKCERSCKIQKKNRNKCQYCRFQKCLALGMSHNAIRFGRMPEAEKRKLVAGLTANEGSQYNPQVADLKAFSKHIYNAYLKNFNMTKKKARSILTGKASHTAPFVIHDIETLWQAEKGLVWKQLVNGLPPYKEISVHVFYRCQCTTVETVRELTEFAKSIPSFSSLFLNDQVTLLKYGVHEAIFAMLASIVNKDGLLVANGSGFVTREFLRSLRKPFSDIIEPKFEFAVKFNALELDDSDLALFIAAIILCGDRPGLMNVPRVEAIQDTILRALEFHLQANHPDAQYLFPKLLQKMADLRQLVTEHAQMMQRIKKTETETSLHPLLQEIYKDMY
# Method in brief: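 Quantitative high-throughput agonist screen in a HEK293H beta-lactamase reporter line under UAS control. Compounds in DMSO, at 37 C. Fluorescence read after 2 h with FRET substrate at room temperature.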
# [11] = qHTS assay to identify small molecule antagonists of the peroxisome proliferator-activated receptor delta (PPARd) signaling pathway - cell viability counter screen (AID 743213); also: nearly all actives have a fitted effect of over 50% in size
# Method in brief: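 Luminescence from CellTiter-Glo, added after the bla read and incubated 30 min at room temperature, gives viability of HEK293H PPARd-bla cells exposed to compounds for 17 h at 37 C with 300 nM L165041.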
# [12] = target: Peroxisome proliferator-activated receptor delta (Homo sapiens) (UniProt Q03181); test: qHTS assay to identify small molecule antagonists of the peroxisome proliferator-activated receptor delta (PPARd) signaling pathway (AID 743215; active = well fitted inhibition curve with a large enough effect in the signal ratio in the repeat runs, not every such curve was filed as active; the % refers to the signal ratio;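 also: cells stimulated with agonist L165041 at 300 nM final during compound exposure; series mostly up to about 62 µM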)
# Method in brief: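 Antagonist-mode beta-lactamase reporter screen: HEK293H cells with UAS-bla under PPARd control, stimulated by 300 nM L165041 (final) alongside test compound for 17 h at 37 C, then FRET fluorescence after 2 h substrate incubation.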
# [13] = qHTS assay to identify small molecule agonists of the farnesoid-X-receptor (FXR) signaling pathway - cell viability counter screen (AID 743218); also: nearly all actives have a fitted effect of over 45% in size; also: potency is read from the fitted curve at half-maximal effect
# Method in brief: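 In GeneBLAzer FXR-UAS-bla HEK 293T cells, compounds act for 16 h at 37 C. Cell viability is then scored in the reporter wells by CellTiter-Glo, 30 min at RT, luminescence.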
# [14] = qHTS assay to identify small molecule antagonists of the farnesoid-X-receptor (FXR) signaling pathway - cell viability counter screen (AID 743221; active = well fitted cell-killing curve with a large enough effect in the repeat runs, not every such curve was filed as active; also: nearly all actives have a fitted effect of over 50% in size)
# Method in brief: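 Cytotoxicity is taken from ATP luminescence (CellTiter-Glo, 30 min, room temperature) in FXR-bla HEK 293T cells previously incubated 16 h at 37 C with compound and chenodeoxycholic acid at 50 uM final.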
# [15] = target: Vitamin D3 receptor (Homo sapiens) (UniProt P11473); test: qHTS assay to identify small molecule agonists of the vitamin D receptor (VDR) signaling pathway (AID 743222; calls by dose curve)
# Vitamin D3 receptor (Homo sapiens), sequence (P11473 whole entry, looked up): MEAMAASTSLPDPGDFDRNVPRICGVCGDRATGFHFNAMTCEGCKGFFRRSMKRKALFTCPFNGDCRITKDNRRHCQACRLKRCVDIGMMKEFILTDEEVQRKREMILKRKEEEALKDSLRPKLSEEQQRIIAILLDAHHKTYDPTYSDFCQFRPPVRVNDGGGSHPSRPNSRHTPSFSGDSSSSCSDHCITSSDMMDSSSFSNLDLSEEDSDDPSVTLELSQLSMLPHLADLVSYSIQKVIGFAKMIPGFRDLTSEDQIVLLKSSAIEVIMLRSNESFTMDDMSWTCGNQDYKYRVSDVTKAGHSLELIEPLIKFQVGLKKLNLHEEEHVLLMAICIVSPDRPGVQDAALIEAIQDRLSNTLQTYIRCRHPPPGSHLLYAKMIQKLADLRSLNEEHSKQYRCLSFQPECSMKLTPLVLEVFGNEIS
# Method in brief: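 Agonist activity measured in VDR-bla reporter cells. Exposure 16 h, 37C, 5% CO2; detection by B/G FRET substrate, 2 h RT.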
# [16] = target: Vitamin D3 receptor (Homo sapiens) (UniProt P11473); test: qHTS assay to identify small molecule antagonists of the vitamin D receptor (VDR) signaling pathway (AID 743223; active = well fitted inhibition curve with a large enough effect in the signal ratio in the repeat runs, not every such curve was filed as active; the % refers to the signal ratio)
# Method in brief: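 Quantitative HTS in VDR-bla reporter cells stimulated with 1alpha,25-dihydroxyvitamin D3, 3 nM final. Compound exposure 16 h, 37C, 5% CO2. Read-out: beta-lactamase FRET substrate fluorescence, 2 h RT.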
# [17] = qHTS assay for small molecule agonists of the antioxidant response element (ARE) signaling pathway (AID 743202; active = well fitted activation curve with a large enough effect in the signal ratio in the repeat runs, not every such curve was filed as active; the % refers to the signal ratio; also: potency is read from the fitted curve at half-maximal effect)
# Method in brief: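 Agonist mode reporter screen: HepG2 cells with ARE-controlled beta-lactamase are incubated with test compounds for 16 h at 37 C, and beta-lactamase activity is measured as fluorescence of cleaved B/G FRET substrate.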
# [18] = qHTS assay to identify small molecule agonists of the peroxisome proliferator-activated receptor delta (PPARd) signaling pathway - cell viability counter screen (AID 743211); also: nearly all actives have a fitted effect of over 55% in size
# Method in brief: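 Tox21 library compounds, delivered in DMSO, were incubated 17 h with PPARd-bla HEK293H cells; cytotoxicity was taken from CellTiter-Glo luminescence read 30 min after reagent addition.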
# [19] = target: Bile acid receptor (Homo sapiens) (UniProt Q96RI1); test: qHTS assay to identify small molecule antagonists of the farnesoid-X-receptor (FXR) signaling pathway (AID 743217; active = well fitted inhibition curve with a large enough effect in the signal ratio in the repeat runs, not every such curve was filed as active; the % refers to the signal ratio)
# Bile acid receptor (Homo sapiens), sequence (Q96RI1 whole entry, looked up): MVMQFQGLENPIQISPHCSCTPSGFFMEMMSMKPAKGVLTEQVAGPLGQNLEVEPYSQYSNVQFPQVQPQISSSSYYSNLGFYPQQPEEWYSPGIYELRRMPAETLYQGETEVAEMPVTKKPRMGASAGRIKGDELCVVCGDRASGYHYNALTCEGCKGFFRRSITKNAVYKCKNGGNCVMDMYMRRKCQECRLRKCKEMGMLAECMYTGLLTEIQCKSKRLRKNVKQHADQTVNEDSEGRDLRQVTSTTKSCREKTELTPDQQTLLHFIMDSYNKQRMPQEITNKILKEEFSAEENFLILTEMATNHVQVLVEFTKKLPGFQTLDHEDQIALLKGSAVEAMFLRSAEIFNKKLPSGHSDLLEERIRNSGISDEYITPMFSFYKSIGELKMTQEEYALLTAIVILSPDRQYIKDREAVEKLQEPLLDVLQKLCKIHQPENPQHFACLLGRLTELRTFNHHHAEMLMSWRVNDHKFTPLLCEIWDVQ
# Method in brief: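 Beta-lactamase reporter under UAS control in HEK 293T cells; compound exposure 16 h at 37 °C in the presence of chenodeoxycholic acid (50 uM final); signal from B/G FRET substrate after 2 h at room temperature.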
# [20] = target: Bile acid receptor (Homo sapiens) (UniProt Q96RI1); test: qHTS assay to identify small molecule agonists of the farnesoid-X-receptor (FXR) signaling pathway (AID 743220; active = well fitted activation curve with a large enough effect in the signal ratio in the repeat runs, not every such curve was filed as active; the % refers to the signal ratio)
# Method in brief: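 Beta-lactamase reporter under UAS control in GeneBLAzer FXR HEK 293T cells (5000/well) measured with LiveBLAzer FRET substrate after 2 h at room temperature. Compound exposure lasted 16 h at 37C.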
SMILES,Potency [1],Potency [2],Potency [3],outcome [4],Potency [5],Potency [6],Potency [7],Potency [8],outcome [9],outcome [10],Potency [11],outcome [12],Potency [13],Potency [14],Potency [15],Potency [16],Potency [17],Potency [18],outcome [19],outcome [20]
CCc1ccc(O)cc1,inactive,inactive,inactive,inactive,inactive,inactive,inactive,inactive,inactive,inactive,inactive,inactive,inactive,inactive,inactive,inactive,–,–,–,–
CC1CC(OC(=O)c2ccccc2O)CC(C)(C)C1 (stereo unspecified),inactive,inactive,inactive,inactive,inactive,inactive,inactive,–,–,inactive,inactive,inactive,inactive,inactive,–,–,inactive,inactive,–,–
NCCc1ccc(O)c(O)c1,27.4 µM (active),inactive,inactive,inactive,inactive,inactive,inactive,inactive,–,–,inactive,–,inactive,inactive,inactive,inactive,109 nM (active) and 376 nM (active),inactive,inactive,inactive
O=C(Oc1ccccc1)c1ccc(O)cc1,inactive,inactive,inactive,inactive,inactive,inactive,inactive,inactive,inactive,inactive,inactive,–,inactive,inactive,inactive,inactive,inactive,–,–,–
NCc1cccc(CN)c1,inactive,inactive,inactive,inactive,inactive,inactive,inactive,inactive,inactive,inactive,inactive,inactive,inactive,inactive,inactive,inactive,–,inactive,inactive,inactive
NS(=O)(=O)c1cc2c(cc1Cl)NC=NS2(=O)=O,inactive,inactive,inactive,inactive,inactive,inactive,inactive,inactive,inactive,inactive,inactive,inactive,inactive,inactive,inactive,inactive,inactive,inactive,–,–
O=C(Cl)c1c(Cl)c(Cl)c(C(=O)Cl)c(Cl)c1Cl,inactive,inactive,inactive,inactive,inactive,inactive,inactive,inactive,inactive,inactive,inactive,inactive,inactive,inactive,–,–,inactive,inactive,inactive,inactive
OCC#CCO,inactive,inactive,inactive,inactive,inactive,inactive,inactive,inactive,inactive,–,inactive,–,inactive,inactive,inactive,inactive,–,inactive,inactive,inactive
CS(=O)(=O)c1ccc([C@@H](O)[C@@H](CO)NC(=O)C(Cl)Cl)cc1,inactive,inactive,inactive,inactive,inactive,inactive,inactive,inactive,inactive,inactive,inactive,inactive,inactive,inactive,inactive,inactive,–,–,–,–
C=C1C2CCC(C2)C1(C)C (stereo unspecified),inactive,inactive,inactive,inactive,inactive,inactive,inactive,inactive,inactive,inactive,inactive,inactive,inactive,inactive,inactive,inactive,inactive,inactive,–,–
O=Nc1ccc(O)cc1,inactive,53.2 µM (active) and inactive,inactive,inactive,inactive,inactive,inactive,inactive,inactive,inactive,inactive,inactive,inactive,inactive,–,–,inactive,inactive,inactive,inactive
c1ccc2ccccc2c1,inactive,inactive,inactive,inactive,inactive,inactive,inactive,inactive,inactive,inactive,inactive,inactive,inactive,inactive,inactive,inactive,inactive,–,inactive,inactive
CCCCCCC(C)(C)S,inactive,inactive,inactive,inactive,inactive,inactive,inactive,inactive,inactive,–,inactive,–,inactive,inactive,–,–,–,–,inactive,inactive
CCOC(=O)[C@H](CCc1ccccc1)N[C@@H](C)C(=O)N1Cc2ccccc2C[C@H]1C(=O)O,inactive,6.16 µM (active),inactive,inactive,inactive,inactive,inactive,inactive,inactive,inactive,inactive,inactive,inactive,inactive,inactive,inactive,–,–,inactive,inactive
CCCCCCOC(C)=O,inactive,inactive,inactive,inactive,inactive,inactive,inactive,inactive,–,inactive,inactive,inactive,inactive and 24.5 µM (active),inactive,inactive,–,inactive,inactive,inactive,inactive
